Results from PubChem BioAssay AID1159580 (chemical genetic matrix, 2015).
Hit rate of the full screen: of about 5,500 compounds, about 2,000 (36%) were called active. Inconclusive results (about 18%) are left out. No stated cut-off is given here; in the data, active means normalized growth mostly below about 0.91 (no sharp cut-off); inconclusive means no clear call, values can overlap the other calls; inactive means mostly above about 0.92. The list shows a part of the results.

Assay: chemical genetic growth profiling, strain panel (AID 1159580);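 further: tested at 20 µM; growth read once vehicle control cultures reached saturation at 30 °C; 1 = growth at the plate median or of vehicle wells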
Conditions: growth OD

Measured: normalized growth

CC[C@H]1OC(=O)[C@H](C)[C@@H](O[C@H]2C[C@@](C)(OC)[C@@H](O)[C@H](C)O2)[C@H](C)[C@@H](O[C@@H]2O[C@H](C)C[C@H](N(C)C)[C@H]2O)[C@](C)(OC)C[C@@H](C)C(=O)[C@H](C)[C@@H](O)[C@]1(C)O
inactive: S. cerevisiae deletion strains, locus YAL013W, strain DEP1, stronger effect = lower value 0.992 | S. cerevisiae deletion strains, locus YBR021W, strain FUR4, stronger effect = lower value 1.01 | S. cerevisiae deletion strains, locus YBR229C, strain ROT2, stronger effect = lower value 0.989 | S. cerevisiae deletion strains, locus YCL029C, strain bik1, stronger effect = lower value 0.994 | S. cerevisiae deletion strains, locus YDL035C, strain GPR1, stronger effect = lower value 0.977 | S. cerevisiae deletion strains, locus YDL074C, strain BRE1, stronger effect = lower value 0.949 | S. cerevisiae deletion strains, locus YDL101C, strain DUN1, stronger effect = lower value 0.992 | S. cerevisiae deletion strains, locus YDL134C, strain PPH21, stronger effect = lower value 0.989 | S. cerevisiae deletion strains, locus YDL185W, strain tfp1, stronger effect = lower value 0.994 | S. cerevisiae deletion strains, locus YDL192W, strain arf1, stronger effect = lower value 0.966 | S. cerevisiae deletion strains, locus YDR101C, strain arx1, stronger effect = lower value 0.973 | S. cerevisiae deletion strains, locus YDR150W, strain NUM1, stronger effect = lower value 0.987 | S. cerevisiae deletion strains, locus YDR162C, strain NBP2, stronger effect = lower value 0.974 | S. cerevisiae deletion strains, locus YDR318W, strain mcm21, stronger effect = lower value 0.986 | S. cerevisiae deletion strains, locus YDR388W, stronger effect = lower value 0.986 | S. cerevisiae deletion strains, locus YDR502C, strain sam2, stronger effect = lower value 0.99 | S. cerevisiae deletion strains, locus YEL061C, strain CIN8, stronger effect = lower value 0.985 | S. cerevisiae deletion strains, locus YER110C, stronger effect = lower value 1.04 | S. cerevisiae deletion strains, locus YER155C, strain BEM2, stronger effect = lower value 0.987 | S. cerevisiae deletion strains, locus YER167W, strain BCK2, stronger effect = lower value 0.986 | S. cerevisiae deletion strains, locus YGL078C, strain dbp3, stronger effect = lower value 1.01 | S. cerevisiae deletion strains, locus YGL086W, strain mad1, stronger effect = lower value 0.969 | S. cerevisiae deletion strains, locus YGL248W, strain PDE1, stronger effect = lower value 0.986 | S. cerevisiae deletion strains, locus YGR078C, strain PAC10, stronger effect = lower value 0.991 | S. cerevisiae deletion strains, locus YGR135W, strain pre9, stronger effect = lower value 0.989 | S. cerevisiae deletion strains, locus YGR229C, strain SMI1, stronger effect = lower value 0.963 | S. cerevisiae deletion strains, locus YGR252W, strain gcn5, stronger effect = lower value 0.932 | S. cerevisiae deletion strains, locus YHR030C, strain SLT2, stronger effect = lower value 0.986 | S. cerevisiae deletion strains, locus YHR079C, strain IRE1 (second series), stronger effect = lower value 0.983 | S. cerevisiae deletion strains, locus YHR094C, strain hxt1, stronger effect = lower value 0.982 | S. cerevisiae deletion strains, locus YHR129C, strain ARP1, stronger effect = lower value 0.981 | S. cerevisiae deletion strains, locus YHR200W, strain rpn10, stronger effect = lower value 0.98 | S. cerevisiae deletion strains, locus YIL066C, strain RNR3, stronger effect = lower value 0.985 | S. cerevisiae deletion strains, locus YIL073C, strain SPO22, stronger effect = lower value 0.985 | S. cerevisiae deletion strains, locus YIL125W, strain kgd1, stronger effect = lower value 1.01 | S. cerevisiae deletion strains, locus YIR030C, strain dcg1, stronger effect = lower value 0.999 | S. cerevisiae deletion strains, locus YJL095W, strain BCK1, stronger effect = lower value 0.971 | S. cerevisiae deletion strains, locus YJL134W, strain LCB3, stronger effect = lower value 0.989 | S. cerevisiae deletion strains, locus YJL168C, strain set2, stronger effect = lower value 0.978 | S. cerevisiae deletion strains, locus YJL187C, strain SWE1 (second series), stronger effect = lower value 0.989 | S. cerevisiae deletion strains, locus YJR043C, strain POL32, stronger effect = lower value 0.958 | S. cerevisiae deletion strains, locus YJR075W, strain HOC1, stronger effect = lower value 0.954 | S. cerevisiae deletion strains, locus YKL009W, strain mrt4, stronger effect = lower value 0.997 | S. cerevisiae deletion strains, locus YKL068W, stronger effect = lower value 0.982 | S. cerevisiae deletion strains, locus YKL085W, strain MDH1 (second series), stronger effect = lower value 0.978 | S. cerevisiae deletion strains, locus YKL085W, strain MDH1, stronger effect = lower value 0.978 | S. cerevisiae deletion strains, locus YKL190W, strain CNB1, stronger effect = lower value 0.967 | S. cerevisiae deletion strains, locus YKR001C, strain vps1, stronger effect = lower value 0.999 | S. cerevisiae deletion strains, locus YLR039C, strain RIC1, stronger effect = lower value 0.979 | S. cerevisiae deletion strains, locus YLR058C, strain SHM2, stronger effect = lower value 0.987 | S. cerevisiae deletion strains, locus YLR102C, strain apc9, stronger effect = lower value 0.997 | S. cerevisiae deletion strains, locus YLR262C, strain YPT6, stronger effect = lower value 1.03 | S. cerevisiae deletion strains, locus YLR268W, strain sec22, stronger effect = lower value 0.987 | S. cerevisiae deletion strains, locus YLR330W, strain CHS5, stronger effect = lower value 0.992 | S. cerevisiae deletion strains, locus YLR342W, strain FKS1 (second series), stronger effect = lower value 0.956 | S. cerevisiae deletion strains, locus YLR371W, strain rom2, stronger effect = lower value 0.967 | S. cerevisiae deletion strains, locus YLR418C, strain cdc73, stronger effect = lower value 0.916 | S. cerevisiae deletion strains, locus YML016C, strain PPZ1, stronger effect = lower value 0.986 | S. cerevisiae deletion strains, locus YML032C, strain rad52, stronger effect = lower value 0.971 | S. cerevisiae deletion strains, locus YML124C, strain tub3, stronger effect = lower value 0.983 | S. cerevisiae deletion strains, locus YMR078C, strain ctf18, stronger effect = lower value 1 | S. cerevisiae deletion strains, locus YMR223W, strain ubp8, stronger effect = lower value 0.998 | S. cerevisiae deletion strains, locus YMR263W, strain SAP30, stronger effect = lower value 0.987 | S. cerevisiae deletion strains, locus YMR307W, strain GAS1, stronger effect = lower value 0.789 | S. cerevisiae deletion strains, locus YNL067W, strain RPL9B, stronger effect = lower value 0.983 | S. cerevisiae deletion strains, locus YNL128W, strain TEP1, stronger effect = lower value 0.979 | S. cerevisiae deletion strains, locus YNL153C, strain GIM3, stronger effect = lower value 0.983 | S. cerevisiae deletion strains, locus YNL233W, strain BNI4, stronger effect = lower value 0.982 | S. cerevisiae deletion strains, locus YNL250W, strain rad50, stronger effect = lower value 1 | S. cerevisiae deletion strains, locus YNL271C, strain bni1, stronger effect = lower value 1.01 | S. cerevisiae deletion strains, locus YNL298W, strain CLA4, stronger effect = lower value 1.02 | S. cerevisiae deletion strains, locus YNL307C, strain MCK1, stronger effect = lower value 1 | S. cerevisiae deletion strains, locus YNL322C, strain KRE1, stronger effect = lower value 0.987 | S. cerevisiae deletion strains, locus YNR052C, strain pop2, stronger effect = lower value 0.937 | S. cerevisiae deletion strains, locus YOL006C, strain TOP1, stronger effect = lower value 0.757 | S. cerevisiae deletion strains, locus YOL012C, strain htz1 0.325 | S. cerevisiae deletion strains, locus YOL147C, strain pex11, stronger effect = lower value 0.993 | S. cerevisiae deletion strains, locus YOR061W, strain CKA2, stronger effect = lower value 0.987 | S. cerevisiae deletion strains, locus YOR069W, strain VPS5, stronger effect = lower value 0.98 | S. cerevisiae deletion strains, locus YOR136W, strain idh2, stronger effect = lower value 1.01 | S. cerevisiae deletion strains, locus YOR144C, strain elg1, stronger effect = lower value 0.973 | S. cerevisiae deletion strains, locus YOR184W, strain ser1, stronger effect = lower value 0.991 | S. cerevisiae deletion strains, locus YOR316C, strain cot1, stronger effect = lower value 0.986 | S. cerevisiae deletion strains, locus YPL055C, strain LGE1, stronger effect = lower value 0.962 | S. cerevisiae deletion strains, locus YPL241C, strain CIN2, stronger effect = lower value 0.976 | S. cerevisiae deletion strains, locus YPR119W, strain clb2, stronger effect = lower value 0.975 | S. cerevisiae deletion strains, locus YPR141C, strain kar3, stronger effect = lower value 1.01 | S. cerevisiae deletion strains, locus YPR163C, strain tif3, stronger effect = lower value 0.955 | S. cerevisiae deletion strains, locus YPR167C, strain met16, stronger effect = lower value 0.996 | S. cerevisiae deletion strains, strain wtn01, stronger effect = lower value 0.964 | S. cerevisiae strains, strain wild type, stronger effect = lower value 0.982
